Measured values taken from PubChem BioAssay (NCI).
This is part of a sample that, as a whole, favours compounds with a hit. Of some 83,000 tested, about 20% had one in any assay.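 Activity criterion: percent growth below 10, measured after cells in 96-well plates were exposed to a single compound concentration for 48 hours.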 Values without a mark were called inactive. Activity calls are given as the source filed them.

Columns and labels:
Assay in all cases: NCI-60 one-dose screen, 48 h (100 = growth as untreated, 0 = no growth, -100 = all killed)
Conditions in all cases: 10 µM unless noted
T-47D breast = test system: T-47D breast
BT-549 breast = test system: BT-549 breast
MDA-MB-435 melanoma = test system: MDA-MB-435 melanoma
SW-620 colon = test system: SW-620 colon
MCF7 breast = test system: MCF7 breast
HCC-2998 colon = test system: HCC-2998 colon
KM12 colon = test system: KM12 colon
HCT-116 colon = test system: HCT-116 colon

SMILES	growth (T-47D breast)	growth (BT-549 breast)	growth (MDA-MB-435 melanoma)	growth (SW-620 colon)	growth (MCF7 breast)	growth (HCC-2998 colon)	growth (KM12 colon)	growth (HCT-116 colon)
CC1(C)c2ccccc2C(=O)C1(Br)Cc1ccccc1 (stereo not given)	60.6%	105%	61.3%	36.6%	81.3%	78.4%	90.9%	–
Cn1cccc1/C=C1/SC(=S)N(CCc2ccc(O)cc2)C1=O	42%	41.4%	-27.9% (active)	31.6%	33.8%	77.4%	40.5%	–
N#CCCCCCn1c2ccccc2c2c3c(c4c5ccccc5n(CCCCCC#N)c4c21)C(=O)N(O)C3=O	75.7%	75%	91.3%	106%	72.2%	80.8%	71.8%	–
COc1cccc2c1C(=O)c1c(O)c3c(c(O)c1C2=O)C[C@@](O)(C(=O)CO)C[C@@H]3OC1C[C@H](N)[C@H](O)[C@H](C)O1 (stereo not given in full)	-0.159% (active)	-56.5% (active)	-82.6% (active)	1.37% (active)	4.42% (active)	–	-14.2% (active)	3.07% (active)
CCSc1sc(-c2ccc(C)cc2)nc1[P+](c1ccccc1)(c1ccccc1)c1ccccc1	-22% (active)	-19.1% (active)	-26.8% (active)	4.99% (active)	-4.84% (active)	-23.1% (active)	-63.2% (active)	–
C=C(C)[C@@H]1CC[C@]2(C)CC[C@]3(C)[C@H](CC[C@@H]4[C@@]5(C)CCCNC(C)(C)[C@@H]5CC[C@]43C)[C@@H]12	76%	101%	84.6%	2.47% (active)	33.3%	66%	66.8%	–
COC(=O)C(Cc1ccccc1)n1cc(COc2nc(Cl)nc(Nc3ccc(Cl)cc3)n2)nn1 (stereo not given)	78.9%	99.6%	105%	99.8%	78.1%	101%	96.5%	–
COc1ccc2c(c1)C(Br)=C(CCO)C2c1ccccc1 (stereo not given)	54.3%	87.7%	91.8%	73.2%	58.8%	49.3%	42.8%	–
Clc1ccc(Cn2cc(-c3nc4ccc(Br)nc4n3Cc3ccc(Cl)cc3)c3cccnc32)cc1	34.7%	82.4%	105%	103%	57.7%	96.7%	95.9%	–
Cc1csc(Nc2nc(-c3ccc(Cl)cc3)nc(C(Cl)(Cl)Cl)n2)n1	61.6%	97.1%	89.3%	78.6%	59.4%	70%	79.6%	–
COc1ccc2c(c1)c(-c1nc(-c3c[nH]c4ncccc34)cs1)cn2C	41.4%	72.8%	69.6%	83.3%	14.9%	83.1%	24%	–
C=C(C)[C@@H]1CC[C@]2(C)[C@H](CC[C@@H]3[C@H]4[C@H]5OC[C@@]4(CCC5(C)C)CC[C@]32C)[C@@]1(C)CCCN	23%	93.8%	49.2%	-45.1% (active)	0.266% (active)	-68.4% (active)	23.9%	–
O=[N+]([O-])c1cc(S(=O)(=O)c2ccc(F)c([N+](=O)[O-])c2)ccc1F	95.8%	107%	103%	48%	58.5%	112%	80.2%	–
C/C(=C(/c1ccccc1)c1ccc(N2C(=O)c3cccc4c(NCc5ccccc5)ccc(c34)C2=O)cc1)c1ccccc1	76%	100%	102%	95.2%	89.9%	109%	91.5%	–
C/C(=N\NC(=O)C(C)SC(C)C(=O)N/N=C(\C)c1cccnc1)c1cccnc1 (stereo not given)	104%	106%	106%	96.9%	95.7%	106%	107%	–
COc1cc(NC(C)CN(CC(C)C)C(C)C)c2ncccc2c1 (stereo not given)	31%	108%	114%	92.9%	43%	103%	93.2%	–
CCCCCCCCNc1cccc2c1C(=O)c1ccccc1C2=O	94.5%	101%	105%	93.5%	102%	–	103%	103%
COc1ccc2c(c1)c(-c1nc(-c3cn(C)c4ncccc34)cs1)cn2CCN	-0.878% (active)	96.9%	95.4%	62.3%	16.6%	55%	45%	–
NCCNc1nc(-c2ccccc2)nc2nc(-c3ccccc3)oc12	81.7%	97.7%	92.2%	51%	81.2%	98.6%	98.8%	–
CC1(C)C(=O)/C(=C\c2ccco2)C[C@]2(C)[C@H]3CC[C@@H]4[C@@H](C(=O)/C=C/c5ccco5)CC[C@@]4(C)[C@]3(C)CC[C@@H]12	35%	95.7%	4.33% (active)	71.1%	62%	108%	101%	–
